sEH inh: inhibitors of human soluble epoxide hydrolase; P34913; recombinant human sEH enzymatic activity assay; inhibition, % at 2 µM; 91,000 compounds, 0.34% hits; AID 707; in the data active = inhibition above about 80%
Target sequence (P34913 whole entry, looked up): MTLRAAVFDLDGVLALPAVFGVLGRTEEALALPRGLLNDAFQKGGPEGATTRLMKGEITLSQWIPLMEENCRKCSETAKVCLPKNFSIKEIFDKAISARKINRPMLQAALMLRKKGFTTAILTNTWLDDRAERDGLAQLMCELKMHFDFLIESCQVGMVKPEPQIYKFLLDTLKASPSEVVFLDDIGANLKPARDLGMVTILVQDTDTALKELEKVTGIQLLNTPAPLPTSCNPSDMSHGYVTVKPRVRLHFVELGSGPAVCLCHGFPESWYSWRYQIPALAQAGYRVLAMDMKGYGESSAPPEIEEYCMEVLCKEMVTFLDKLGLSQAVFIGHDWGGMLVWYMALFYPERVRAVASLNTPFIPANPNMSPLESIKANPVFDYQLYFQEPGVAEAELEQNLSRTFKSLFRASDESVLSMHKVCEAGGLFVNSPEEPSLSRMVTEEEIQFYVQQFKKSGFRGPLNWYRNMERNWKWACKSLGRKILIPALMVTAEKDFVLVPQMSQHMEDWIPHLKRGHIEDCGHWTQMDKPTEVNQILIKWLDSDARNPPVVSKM
sEH act: activators of human soluble epoxide hydrolase; purified human sEH enzymatic activity, activator screen; activation, % at 2 µM; 91,000 compounds, 0.04% hits; in the data active = activation above about 37%
CYP2C9 activ: CYP2C9 (human) activation; P11712; recombinant CYP2C9, luciferin-H conversion, luminescence; hits give high values; factor 1 = untreated enzyme, 0 = blocked; activation factor at 5 µM; 96,000 compounds, 1.4% hits; AID 1024;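 active = activation factor of 2 or more for CYP2C9 at a 5 µM dose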;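 also: 0 = sulfaphenazole-blocked wells and 1 = vehicle-only wells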
CYP2C9 inh: inhibitors of human CYP2C9; P11712; CYP2C9 Supersomes, luciferin-H conversion, luminescence; inhibition, % at 5 µM; 96,000 compounds, 20% hits;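 active = blocking of liver enzyme CYP2C9 beyond about 50% at 5 µM, limit read from the data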
CYP2C19 activ: increases human CYP2C19 enzyme activity. activation factor at 5 µM. 96,000 tested, under 10 active. P33261. recombinant CYP2C19, luciferin-H EGE luminescence; hits give high values; 0 = fully inhibited enzyme, 1 = untreated enzyme;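 active = activation factor of at least 2 at 5 µM in the primary screen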;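 also: 0 = wells with 2.5 mM tranylcypromine and 1 = vehicle-only wells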
CYP2C19 inhib: blocks human cytochrome P450 2C19. P33261. CYP2C19 Supersomes, luciferin-H EGE luminescence, 30 min. inhibition, % at 5 µM. 96,000 compounds, 21% hits. AID 778;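 active = CYP2C19 inhibition above a set limit at 5 µM in the primary screen, cut at about 50% in these data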;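 also: plate controls were negative control wells for no effect and 2.5 mM tranylcypromine positive control for full effect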
An asterisk follows results filed as active; · = no result given. Most compounds without a hit are left out; they make up all but 27% or so of the library.

SMILES | sEH inh | sEH act | CYP2C9 activ | CYP2C9 inh | CYP2C19 activ | CYP2C19 inhib
CCOC(=O)Cc1csc(NC(=O)c2cccc(OC)c2)n1 | -10 | 6 | 0.3 | 65* | 0.7 | 27
CCn1cc(-c2nnnn2-c2ccc(Cl)cc2)c(=O)c2ccccc21 | -3 | 3 | 1.1 | -15 | 0.9 | 9
CCCCc1cc(=O)oc2cc(OCc3nn[nH]n3)c(Cl)cc12 | -3 | 1 | 0.2 | 80* | 0.6 | 44
CCOc1ncccc1C(=O)OCC(=O)c1ccc(Cl)s1 | -14 | 12 | 0.9 | 10 | 0.5 | 55*
c1ccc(NC(=NCc2ccco2)c2ccccc2)cc1 | -12 | 12 | 0.8 | 19 | 0.9 | 8
CCOc1ccc(C)cc1S(=O)(=O)n1ccc(C)n1 | 10 | -6 | 2.3* | -130 | 0.5 | 46
CCn1c(SCC(=O)c2ccc(Cl)cc2)nnc1-c1cccs1 | -11 | 9 | 0.8 | 25 | 0.3 | 70*
c1ccc2nc(-c3nc4ccccc4o3)ccc2c1 | · | · | 0.6 | 43 | 0.3 | 71*
CC(Sc1ccccc1)C(=O)Nc1ccc(S(=O)(=O)N2CCOCC2)cc1 (stereo not drawn) | 15 | -16 | 0.7 | 28 | 0.9 | 8
COc1ccc(C2C(C(=O)c3ccco3)=C(O)C(=O)N2CCc2ccccc2)cc1OC (stereo not drawn) | -1 | 2 | 0.7 | 33 | 1 | 4
COc1ccc(C2CC(=O)c3c(ccc4ccccc34)N2)cc1OC (stereo not drawn) | 12 | -10 | 0.7 | 32 | 0.9 | 14
COc1ccc(Cc2nc(C(=O)Nc3ccc(F)cc3)cs2)cc1 | -2 | 0 | 0.1 | 87* | 0.1 | 89*
CCc1c(C#N)c(SCCC(=O)Nc2ccc(OC)cc2)nc2c1C(=O)CC(C)(C)C2 | -7 | 10 | 0.2 | 84* | 0.2 | 83*
Cc1ccccc1S(=O)(=O)Nc1cccnc1 | 4 | 1 | · | · | · | ·
O=C1C2C3c4ccccc4C(c4ccccc43)C2C(=O)N1Cc1cccnc1 (stereo not drawn) | 2 | -1 | 0.7 | 26 | 0.3 | 68*
COc1ccc(-c2nc(NC(=O)C3CCN(c4nc5ccccc5o4)CC3)sc2C)cc1 | -3 | 2 | 0.5 | 51* | 0.7 | 29
O=c1c2oc3ccccc3c2ncn1Cc1ccccc1Cl | 4 | -6 | 0.7 | 28 | 0.7 | 33
CCC(=O)Nc1cccc(C(=O)/C=C/c2ccccc2)c1 | 0 | 2 | 2* | -101 | 0.4 | 60*
C=CCn1c(SCc2nc3ccccc3[nH]2)nnc1-c1ccncc1 | -10 | 9 | 0.5 | 46 | 0.1 | 93*
Cc1cc(N2CCCC2=O)cc(C)c1S(=O)(=O)NCCOc1ccc(C(C)(C)C)cc1 | 2 | -2 | · | · | · | ·
CN1C(=S)SC(C)(C)C1NO (stereo not drawn) | -12 | 10 | 1.2 | -15 | 1.1 | -10
O=C(CN(c1ccc(F)cc1)S(=O)(=O)c1ccc2c(c1)OCCO2)Nc1cccnc1 | -11 | 6 | 0 | 99* | 0.1 | 92*
CCOC(=O)c1c(C)nc2c(c1-c1ccc(OC)cc1)C(=O)CC(C)(C)C2 | -31 | 31 | 0.8 | 18 | 0.9 | 13
Cc1ccc(-n2nnc3c(=O)n(Cc4cc(C)ccc4C)cnc32)cc1 | -21 | 23 | · | · | · | ·
O=C(OC(C(=O)O)C(OC(=O)c1ccccc1)C(=O)NCc1ccccc1)c1ccccc1 (stereo not drawn) | -14 | 12 | 1.1 | -14 | 1.1 | -9
SMILES | sEH inh | sEH act | CYP2C9 activ | CYP2C9 inh | CYP2C19 activ | CYP2C19 inhib
CCOC(=O)c1[nH]c(C)c(C(=O)N2CCOCC2)c1C | 12 | -13 | 1 | 5 | 1 | 3
O=C(O)C1SCCN1S(=O)(=O)c1ccc2ccccc2c1 (stereo not drawn) | -14 | 17 | · | · | · | ·
CC(C)(C)NC(=O)C(c1cccs1)N(CC1CCCO1)C(=O)Cn1nnc(-c2cccs2)n1 (stereo not drawn) | -9 | 7 | 1 | -3 | 1 | 2
Cc1c(Cl)ccc2c1NC(=O)[C@]21[C@@H]2C(=O)N(Cc3ccccc3)C(=O)[C@@H]2[C@@H]2CCCN21 | 2 | 0 | 0.3 | 73* | 0.3 | 66*
Cc1ccc(N(CC(=O)N/N=C/c2ccco2)S(=O)(=O)c2ccccc2)cc1 | 2 | 0 | 0.8 | 22 | 0.5 | 50
c1ccc(CCc2nn3c(C4COc5ccccc5O4)nnc3s2)cc1 (stereo not drawn) | · | · | 0.6 | 43 | 0.6 | 36
COc1cccc(N(C(=O)CNC(=O)c2ccco2)C(C(=O)NC2CCCC2)c2ccncc2)c1 (stereo not drawn) | -6 | 5 | 0.8 | 20 | 0.4 | 57*
CCCn1c(SCC(N)=O)nc2c(c1=O)C1(CCCC1)Cc1ccccc1-2 | -4 | 7 | 1 | 5 | 1 | -3
CCOC(=O)C(C(=O)Nc1ccccc1C)C1CCCCC1 (stereo not drawn) | 16 | -19 | 0.8 | 24 | 0.6 | 35
CN1C(=O)c2c(sc3c2CCCC3)NC1c1ccccc1O (stereo not drawn) | · | · | 0.1 | 87* | 0.3 | 74*
O=C(CNc1cccc(Cl)c1)c1ccc(Cl)cc1 | -10 | 11 | 0.9 | 15 | 0.1 | 86*
Cc1cccc(-c2c3c(=O)n(C)c(=O)n(C)c3cn2-c2ccccc2O)c1 | · | · | 0.3 | 71* | 0.9 | 8
Fc1ccc(-n2nnnc2-c2cnc(-c3cccs3)nc2C(F)(F)F)cc1 | 5 | -5 | 0.1 | 86* | 0.7 | 34
O=C(Nc1ccc(Br)cc1)c1ccco1 | -2 | 0 | 0.8 | 21 | 1.1 | -5
Cc1ccc(NC(=O)c2ccc(Cn3cc(Br)cn3)o2)cc1 | 36 | -36 | · | · | · | ·
Cc1ccc(O)c(NC(=O)c2cccc(NC(=O)c3ccco3)c2)c1 | -2 | 0 | 1 | 2 | 0.5 | 53*
Cc1cc(C)c(C)c(OCCCn2ccnc2)c1 | -9 | 12 | 0 | 95* | 0 | 100*
CCOC(=O)CNC(=O)CSc1nnc(-c2ccco2)n1N | 9 | -8 | 1.1 | -14 | 1.1 | -13
C=CCc1c(C)nc(SCc2nc3ccccc3c(=O)[nH]2)[nH]c1=O | 12 | -12 | 0.3 | 67* | 0.8 | 16
COc1ccccc1N(CC(=O)Nc1ccccc1C)S(C)(=O)=O | -1 | 2 | · | · | · | ·
COc1cc(S(=O)(=O)N2CCC(C(N)=O)CC2)c(C)cc1C | 4 | -4 | 3* | -200 | 0.3 | 69*
Cc1cc(C)c2c(-n3cccc3)nn(CC#N)c2n1 | 10 | -4 | 0.9 | 6 | 0.8 | 20
O=C(c1cc(-c2ccncc2)nc2ccccc12)N1CCN(c2ccccn2)CC1 | · | · | 0.1 | 85* | 0.6 | 39
CCNc1[nH]c(=O)n(C)c(=O)c1N=O | 5 | -4 | 1.1 | -8 | 1.2 | -16
COC(=O)CS(=O)(=O)c1nnc([C@H](Cc2ccccc2)NC(=O)OC(C)(C)C)o1 | -6 | 8 | 0.2 | 77* | 0.2 | 84*
CNc1nc2c(c(=O)[nH]c(=O)n2C)n1CCOC | 4 | -2 | 1 | 4 | 0.9 | 6

Source: PubChem BioAssay (several laboratories)
